# CRFR2-BP antag – antagonists of CRF-BP/CRF-R2 complex, primary screen, cell-based, HEK293, calcium dye fluorescence, uHTS | inhibition, % at 11.8 µM | 0.59% of 350,000 active | CRF-induced calcium fluorescence | AID 588475, 2011;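 active = inhibition of the ligand-induced calcium signal above about 50% at the single tested concentration, limit read from the data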
# TLR9-MyD88 inh – inhibitors of TLR9-MyD88 association in cells, primary screen, cell-based, CHO, BLA complementation, fluorescence; 0.21% of 340,000 active; Toll-like receptor 9 (Homo sapiens) + Myeloid differentiation primary response protein …; CCF4 FRET ratio; AID 504734, 2011; inhibition, % at 4.98 µM;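 active = inhibition above the mean over all tested compounds plus 3 SD, cut at about 21% in these data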;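 also: 0% = DMSO only wells and 100% = clavulanate BLA inhibitor control wells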
# ABHD5 PLIN5 PPI – ABHD5-PLIN5 interaction inhibitors, primary screen, cell lysate, split luciferase complementation, luminescence. 0.78% of 360,000 active. Split G. princeps luciferase complementation, 4 h. AID 602281, 2012. Perilipin-5 (Homo sapiens) + 1-acylglycerol-3-phosphate O-acyltransferase ABHD5 (Homo …. inhibition, % at 4 µM;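 active = inhibition above the mean inhibition across every tested compound plus 3 SD, cut at about 22% in these data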;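 also: 0% = DMSO only wells and the 100% control is not disclosed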
# TLR4 MyD88 comp – inhibitors of TLR4-MyD88 association in cells, primary screen, cell-based, HeLa CL3-4, BLA complementation, FRET ratio; HeLa CL3-4 TLR4/MyD88 BLA complementation; AID 861, 2007; 0.18% of 200,000 active; inhibition, % at 8.4 µM; in the data active = inhibition above about 25%;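 also: 0% = vehicle and 100% = reference inhibitor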
# NOD2 RIPK2 PPI – NOD2-RIPK2 binding disruptors in cells, primary screen, fluorescence, CHO cells, BLA complementation | inhibition, % at 4.98 µM | AID 624267, 2012 | CCF4 ratio | Receptor-interacting serine/threonine-protein kinase 2 (Homo sapiens), O43353 | 0.38% of 360,000 active; in the data active = inhibition above about 21%;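 also: 0% = vehicle only and 100% = reference blocker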
# HTR2A ag – mouse Htr2a agonists via beta-arrestin recruitment, primary screen, cell-based, luminescence; CHO-K1 mHTR2A beta-arrestin complementation; percent of 30 µM serotonin response; 0.66% of 360,000 active; activation, % at 7.6 µM; AID 624169, 2012;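 active = activation above a run cutoff, the mean activation of all tested compounds plus 3 SD, cut at about 14% in these data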;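 also: 0% = plate median of compound wells and 100% = 30 µM serotonin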
# OPRM1 ag – OPRM1 agonists via beta-arrestin recruitment, confirmation, counter-screen for mouse HTR2A agonist project, cell-based, luminescence, single concentration; shares compounds with HTR2A ag; U2OS OPRM1 beta-arrestin PathHunter; DMSO 0%, DAMGO 9.3 µM 100%; activation, % at 9.3 µM; 5.3% of 2,300 active;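 active = mean activation above the mean of DMSO-only wells plus 3 SD, cut at about 0.5% in these data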
# HTR2A ag conf – mouse HTR2A agonists, beta-arrestin recruitment, confirmation, cell-based, luminescence, CHO-K1 PathHunter, triplicate; shares compounds with HTR2A ag; DMSO 0%, 30 µM serotonin 100%; activation, % at 7.6 µM; 19% of 2,300 active;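 active = mean activation across triplicates above the hit threshold derived in the original primary screen, cut at about 15% in these data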
# * marks the source's active call; other numbers are inactive results; nt = no result given. Most compounds without a hit are left out; they make up all but 2.4% or so of the library.
SMILES,CRFR2-BP antag,TLR9-MyD88 inh,ABHD5 PLIN5 PPI,TLR4 MyD88 comp,NOD2 RIPK2 PPI,HTR2A ag,OPRM1 ag,HTR2A ag conf
CN(CCOc1ccccc1)Cc1ccccc1,nt,nt,1,nt,2,20*,0,37*
CC(C)(C)c1ccc(C(=O)Nc2ccc3c(c2)C(=O)NC3=O)cc1,1,-8,7,nt,1,16*,0,-3
COc1ccc(-n2nc(C(=O)NCC(=O)N3CCC(C)CC3)c3ccccc3c2=O)cc1,-6,-4,-2,nt,-1,15*,0,-1
Cc1csc(=NC(=O)c2ccccc2)n1Cc1ccco1,27,-7,3,5,-4,-2,nt,nt
Cc1onc(-c2ccccc2Cl)c1C(=O)N1C=CC(C(F)(F)F)=NCC1,19,-1,5,-1,-16,-2,nt,nt
O=C(Nc1ccc2c(c1)CN(C(=O)Nc1ccc(F)cc1)CC2)c1ccccn1,11,4,-2,nt,-1,-4,nt,nt
COc1cc(F)ccc1-c1csc(C(C)(NC(C)=O)c2ccccc2)n1 (stereo not given),nt,nt,2,nt,-3,9,nt,nt
CCc1ccccc1SCc1noc(C(=O)NCC2CCCO2)c1C(=O)O (stereo not given),-2,-1,-1,18,-1,5,nt,nt
CC(=O)/C(=N\Nc1ccccc1Cl)Sc1cccc2cccnc12,3,-1,-6,-21,-2,-6,nt,nt
CN1CCN(c2nc(-c3ccccc3)ncc2S(=O)(=O)c2ccccc2)CC1,-23,6,5,1,6,38*,0,29*
O=[N+]([O-])c1ccc(Oc2cccc(Br)c2)c2ccncc12,-26,1,-5,-5,-5,-5,nt,nt
CC(=O)Nc1cccc(-c2cc(NC(C)=O)c3ncc(-c4ccc(C(C)=O)cc4)n3c2)c1,nt,nt,-5,nt,9,-3,nt,nt
Cn1c(=O)cc(OCC(=O)NCCCN2CCN(c3cccc(Cl)c3)CC2)c2ccccc21,18,-5,4,-4,-4,14,nt,nt
COCCN1C(=O)CN(S(C)(=O)=O)CC1(C)C(=O)NC(C)C (stereo not given),nt,nt,3,nt,-5,0,nt,nt
CC(C)(C)OC(=O)NCCc1nnc(SCc2c(Cl)cccc2Cl)o1,-11,0,-9,0,-7,15*,0,3
Cn1cc(C(=O)c2ccc(Cl)cc2Cl)cc1C(=O)N/N=C(\N)COc1ccc(Cl)cc1,1,2,12,nt,-2,15*,0,-3
O=C1c2cccc3cccc(c23)C(=O)N1Cc1cccnc1,-5,9,-1,nt,-6,1,nt,nt
COc1cccc(/C=N/Nc2nc(-c3cccnc3)nc3ccccc23)c1,0,3,3,nt,-4,-1,nt,nt
COc1ccccc1N1CCN(C(=O)COc2cc(C)ccc2C)CC1,5,5,-1,8,-15,0,nt,nt
O=S(=O)(c1ccc(OCC(O)CN2CCN(c3ccccc3O)CC2)cc1)N1CCOCC1 (stereo not given),4,-7,-2,-2,6,19*,-1,46*

# Compound activity as filed in PubChem BioAssay.
